# Reference: PubChem BioAssay (NCI)
# About 83,000 compounds went through this panel and 20% of them were active in at least one assay; those are over-represented in the sample as a whole.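 Percent growth is the endpoint: 0 to 100 indicates growth inhibition (40 means 60% inhibition), 0 means no net growth, and negative values indicate cell death.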 Unmarked numbers belong to inactive results. Active and inactive are the calls of the source. Rule for the calls: active = growth percent below 10; inactive = the rest.
# Tested on: HOP-92 NSCLC
# Experiment: NCI-60 one-dose screen, 48 h (100 = growth as untreated, 0 = no growth, -100 = all killed)
# Settings: 10 µM unless noted
row,Compound,growth
1,Cc1ccc2c(n1)C(=O)C(Cl)=C(Nc1ccc(C)c(C)c1)C2=O,105%
2,CN1CCN(Cc2ccc(NC(=O)c3cncc(C#Cc4cnc5ccc(N)nn45)c3)cc2C(F)(F)F)CC1,-22.7% (active)
3,O=C1[C@@H]2Cc3c([nH]c4ccccc34)[C@@H](c3ccc(Cl)cc3)N2C(=O)CN1C1CCN(Cc2ccccc2)CC1,11.3%
4,CN1CCN(c2ccc(C(=O)/C=C/c3cc(F)cc(C(F)(F)F)c3)cc2)CC1,40.6%
5,CCCc1cc2cc(-n3nc(CC)c4c3CC(C)(C)CC4=O)cc(NC3CCC(O)CC3)c2c(=O)[nH]1 (configuration not stated),-1.33% (active)
6,O=C1[C@@H]2Cc3c([nH]c4ccccc34)[C@H](c3ccc(Br)cc3)N2C(=O)CN1C1CCN(Cc2c(Cl)cccc2Cl)CC1,94.1%
7,CC1(C)CC[C@]2(C(=O)NCCCCCCN(CCCN)CCCN)CC[C@]3(C)C(=CC[C@@H]4[C@@]5(C)CC[C@H](O)C(C)(C)[C@@H]5CC[C@]43C)[C@@H]2C1,101%
8,N#Cc1c(-c2cccs2)cc(-c2cnccn2)nc1SCC(=O)N/N=C/c1ccccc1,42.3%
9,Cc1ccc(S(=O)(=O)NCCCNc2nccc(-c3[nH]c(-c4ccccc4)nc3-c3ccc(F)c(O)c3)n2)cc1,93.7%
10,COc1ccc2c(c1)c(-c1nc(N)nnc1-c1c[nH]c3ccccc13)cn2C,54%
11,COC(=O)c1ccc(NC2=C(Cl)C(=O)c3nc(C)ccc3C2=O)cc1,142%
12,N#Cc1c(-c2cccs2)cc(-c2cnccn2)nc1SCC(=O)N/N=C/c1ccncc1,98.4%
